# From PubChem BioAssay (EPA / NIEHS)
# Inconclusive results are not listed. Calls of active or inactive are those of the source. How the source made its calls, unless noted: active means hit-call score of the fitted dose curve at least 0.9, where 1 is the maximum; inactive means score below 0.9.
# Experiments:
# [1] = CCTE_Deisenroth_5AR_NBTE_donor: CCTE's 5alpha-reductase NanoBRET Target Engagement Assay […], Deisenroth Lab (AID 2284319); settings: actives raise or lower the signal
# In short: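 In this secondary endpoint, donor luminescence from SRD5A2-NanoLuc in transfected HEK293T flags artifacts. Test chemical (10 nM - 29.9 uM) is present five hours, tracer the last two; mock-tracer wells run plate-matched; data fitted bidirectionally against DMSO.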
# [2] = CCTE_Deisenroth_5AR_NBTE_acceptor: CCTE's 5alpha-reductase NanoBRET Target Engagement Assay - Autofluorescence Screen, Deisenroth Lab (AID 2284321); settings: actives raise or lower the signal;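 further: compound fluorescence in the acceptor channel under 460 nm excitation flags autofluorescence artifacts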
# In short: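 Chemicals diluted to a nominal 100 uM in DMSO were scanned at 460 nm excitation. Samples were read in three independent runs (n=3). Gain or loss of acceptor signal was fitted relative to DMSO.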
# [3] = test system: SRD5A2 (gene 6716); test: CCTE_Deisenroth_5AR_NBTE_ratio: CCTE's 5alpha-reductase NanoBRET Target Engagement Assay - Ratio, Deisenroth Lab (AID 2284322); settings: actives raise or lower the signal
# In short: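 SRD5A2-NanoLuc HEK293T; cmpd 10 nM-29.9 uM, 3 h preinc + testosterone tracer 2 h; NanoBRET ratio 650/460; bidirectional fit vs DMSO.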
# [4] = test system: SERPINA7 (gene 6906); test: CCTE_GLTED_hTBG: CCTE's human Thyroxine-binding Globulin (TBG) Inhibition Assay, Great Lakes Toxicology and Ecology Division (GLTED) Lab (AID 2284343; active means hit-call score of the fitted dose curve at least 0.9, where 1 is the maximum;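 further: active chemicals lower fluorescence versus DMSO baseline by displacing probe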)
# In short: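 Fluorescence (ex 380/em 475) reports ANSA displaced from human TBG after a 2 h incubation with test chemical, without cells. Loss of signal indicates displacement, with DMSO serving as baseline.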
# [5] = test system: TTR (gene 7276); test: CCTE_GLTED_hTTR_0.5uM: CCTE's human Transthyretin (hTTR) Inhibition Assay, with 0.5uM TTR, Great Lakes Toxicology and Ecology Division (GLTED) Lab (AID 2284320)
# In short: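 Probe (ANSA) displacement from 0.5 uM human transthyretin was followed by fluorescence (ex 380, em 475) after a 2 h incubation with chemical. Activity was scored as signal loss and fitted positively relative to DMSO.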
# [6] = Tanguay_ZF_120hpf_MO24: Oregon State University Tanguay Lab 24 Hour Post-fertilization zebrafish Assay for Mortality (AID 2284389)
# In short: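 Embryo death at 24 hpf was recorded as present or absent in Tropical 5D zebrafish, dechorionated at 4 hpf and dosed statically from 6 hpf (28C, 0.64% DMSO); 5 uM trimethyltin chloride served as positive control.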
# [7] = Tanguay_ZF_120hpf_DP24: Oregon State University Tanguay Lab 24 Hour Post-fertilization zebrafish Assay for Delayed Development (AID 2284390)
# In short: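 Scored at 24 hpf as a binary present/absent call of delayed development by brightfield, with dead embryos not assessed. Embryos (5D wild type, chorion removed with pronase at 4 hpf) dosed statically from 6 hpf at 28 C in 0.64% DMSO.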
# [8] = Tanguay_ZF_120hpf_CRAN: Oregon State University Tanguay Lab 120 Hour Post-fertilization zebrafish Assay for Craniofacial Malformation (AID 2284397)
# In short: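 Scoring of craniofacial malformation as a binary endpoint was done at 120 hpf by brightfield microscopy and was not done in dead embryos. Exposure was static, starting at 6 hpf, in dechorionated wild-type embryos held singly at 28C with 0.64% DMSO final.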
# [9] = CCTE_Mundy_HCI_iCellGluta_NOG_NeuronCount: CCTE's Neurite Outgrowth Assay in iCellGluta cells for Neuron Count, Mundy Lab (AID 2284340; active means hit-call score of the fitted dose curve at least 0.9, where 1 is the maximum;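 further: cells fixed about 48 h after compound addition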)
# In short: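 Neuron count read by automated high-content imaging of Hoechst 33342 and betaIII-tubulin/Alexa Fluor-488 labelling in human iPSC glutamatergic neurons. Activity fitted relative to DMSO.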
# [10] = CCTE_Mundy_HCI_iCellGluta_NOG_NeuriteCount: CCTE's Neurite Outgrowth Assay in iCellGluta cells for Neurite Count, Mundy Lab (AID 2284342; active means hit-call score of the fitted dose curve at least 0.9, where 1 is the maximum;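 further: chemical exposure about 48 hours starting 2 hours after plating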)
# [11] = CCTE_Deisenroth_H295R-HTRF_384WELL_ESTRADIOL: CCTE's H295R-HTRF Assay Evaluation of Estradiol Concentration, Deisenroth Lab (AID 2284361); settings: actives raise or lower the signal
# In short: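 Estradiol secreted into medium by H295R adrenocortical cells, quantified by HTRF after 48 h dosing over a nine-point 0.001 - 100 uM final range; gain or loss versus DMSO. Parallel ATP-luminescence viability readout; n=5 experiments.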
# [12] = CCTE_Deisenroth_H295R-HTRF_384WELL_TESTOSTERONE: CCTE's H295R-HTRF Assay Evaluation of Testosterone Concentration, Deisenroth Lab (AID 2284373); settings: actives raise or lower the signal
# In short: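 Testosterone secreted into medium was quantified by direct HTRF immunoassay after a 48 h treatment of H295R adrenocortical cells (nine concentrations, 0.001–100 uM final). Gain or loss fitted relative to DMSO; CellTiter-Glo viability read on same plates.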
# [13] = CCTE_Deisenroth_H295R-HTRF_384WELL_CTOX: Cytotoxicity Assessment in CCTE's H295R-HTRF Assay, Deisenroth Lab (AID 2284380; active means hit-call score of the fitted dose curve at least 0.9, where 1 is the maximum)
# In short: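 Luminescent ATP viability readout (CellTiter-Glo 2.0), multiplexed on plates used for hormone sampling, after 48 h chemical exposure. Human H295R cells; final concentrations 0.001–100 uM in nine steps, technical triplicates, five experiments; DMSO baseline.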
smiles,measurement,setting,value
COc1ccc(-c2coc3cc(O)cc(O)c3c2=O)cc1,outcome,[1],inactive
same,outcome,[2],inactive
same,AC50,[3],23.6 µM (active)
same,AC50,[4],23 µM (active)
CCCCNS(=O)(=O)c1ccc(C)cc1,AC50,[4],21.4 µM (active)
CC(C)(c1ccccc1)c1ccc(Nc2ccc(C(C)(C)c3ccccc3)cc2)cc1,AC50,[4],25.2 µM (active)
C[N+](C)(C)CCCNS(=O)(=O)C(F)(F)C(F)(F)C(F)(F)C(F)(F)C(F)(F)C(F)(F)C(F)(F)C(F)(F)F,AC50,[5],1.04 µM (active)
same,outcome,[6],inactive
same,AC50,[7],89.2 µM (active)
same,AC50,[8],70.4 µM (active)
CCCCCCCCCC[N+](C)(CCCCCCCCCC)CCC[Si](OC)(OC)OC,AC50,[1],33.2 µM (active)
same,AC50,[2],33.4 µM (active)
same,outcome,[3],inactive
CCOC(=O)C1=NOC(c2ccccc2)(c2ccccc2)C1,AC50,[4],2.68 µM (active)
O=S(=O)(O)c1ccc(N=Nc2c(O)ccc3ccccc23)cc1,AC50,[1],13.3 µM (active)
same,outcome,[2],inactive
same,AC50,[3],26.6 µM (active)
same,AC50,[4],19 µM (active)
O=C(OCCc1ccccc1)c1ccccc1,AC50,[4],22.6 µM (active)
O=C(O)C(F)(F)C(F)(F)C(F)(F)C(F)(F)C(=O)O,AC50,[5],5.53 µM (active)
same,outcome,[9],inactive
same,outcome,[10],inactive
same,outcome,[6],inactive
same,outcome,[7],inactive
same,outcome,[8],inactive
CCCCCCCCCCCCCC(=O)OC(C)C,outcome,[1],inactive
same,outcome,[2],inactive
same,outcome,[3],inactive
CCCCCCCOC(=O)c1ccc(O)cc1,AC50,[4],10.6 µM (active)
O=C(Oc1ccccc1)c1ccccc1O,AC50,[4],2.52 µM (active)
Oc1ccc(-c2ccccc2)c(Cl)c1,outcome,[1],inactive
same,outcome,[2],inactive
same,outcome,[3],inactive
same,AC50,[4],15.4 µM (active)
N#Cc1ccc(C(c2ccc(C#N)cc2)n2cncn2)cc1,outcome,[11],inactive
same,outcome,[12],inactive
same,outcome,[13],inactive
